HepG2 tox: qHTS for Inhibitors of TGF-b: Cytotox Counterscreen; HepG2 CAGA-GFP viability, ATP luminescence, 18 h; Potency, µM (titrated, usually from 46.1 µM), inactives show at the highest dose activity change, negative = cytotoxicity, usual class: cytotoxic; 0.76% of 410,000 active
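HepG2 CAGA-GFP cells (1000/well, DMEM with 1% FBS) received compound, then TGF-beta at 500 pg/mL final, and were incubated 18 hours at 37 degrees C. Viability was read by CellTiter-Glo luminescence. Media-only wells were set as complete cell-killing and DMSO as no toxicity.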
TDP1 cell noCPT: qHTS for Inhibitors of human tyrosyl-DNA phosphodiesterase 1 (TDP1): qHTS in cells in absence of CPT | DT40 Tdp1-/- hTDP1 cells, no CPT, ATP luminescence, 48 h | Potency, µM (doses to about 46.2 µM), inactives show at the top dose activity change, negative = growth inhibition, most hits filed as inhibitors | 15% of 420,000 active; further: on the % scale 0 is the no-effect control and ±100 the full control effect; nearly all actives have a fitted effect of over 55% in size
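Stably hTDP1-transfected Tdp1-null chicken DT40 cells were treated with library compounds minus camptothecin and grown for at least 48 hr at 37 °C, after which cellular ATP was quantified by luminescence.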
HT1080 IDH1KD tx: qHTS for induction of synthetic lethality in tumor cells producing 2HG: qHTS for the HT-1080-IDH1KD cell line. HT-1080 IDH1 knockdown viability, ATP luminescence, 48 h. Potency, µM (doses to about 46.1 µM), for the others: top-dose activity, negative = toxicity, usual class: cytotoxic. 2% of 360,000 active;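 further: 0% = DMSO wells and -100% = cell-free medium wells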
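After a 2 h attachment period, IDH1KD HT-1080 cells took pin-transferred compound for 48 h at 37 °C; ATP-based luminescence after 10 min room-temperature reagent incubation reported viability.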
TDP1 cell CPT: qHTS for Inhibitors of human tyrosyl-DNA phosphodiesterase 1 (TDP1): qHTS in cells in presence of CPT; Potency, µM (top dose mostly 46.2 µM), for the others: at the highest dose activity change, negative = growth inhibition, usual class: inhibitors; 12% of 420,000 active; AID 686979, 2013; chicken DT40 Tdp1-/-;hTDP1 cells + 20 nM CPT, ATP luminescence, 48 h; further: on the % scale 0 is the no-effect control and ±100 the full control effect; nearly all actives have a fitted effect of over 55% in size
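Cell growth measured by CellTiter-Glo luminescence after a minimum 48 h, 37 C compound exposure with 20 nM CPT in Tdp1-knockout DT40 cells stably expressing hTDP1, seeded 400/well; qHTS titration format.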
TGFb inhibitor: qHTS for Inhibitors of TGF-b; HepG2 CAGA-GFP TGF-b/SMAD3 reporter, GFP fluorescence, 18 h; TGF-beta stimulated, 500 pg/mL final; Potency, µM (series often up to 46.1 µM), for inactives: at the highest dose activity, negative = inhibition, most hits filed as inhibitors; 1.2% of 410,000 active; further: on the % scale 0 is the no-effect control and ±100 the full control effect; nearly all actives have a fitted effect of over 65% in size
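Inhibition was scored as loss of TGF-beta-induced (500 pg/mL final, 18 hours, 37 degrees C) GFP in HEPG2 cells carrying a CAGA-GFP reporter, in DMEM with 1% FBS. Well GFP was summed per cell; Activity was normalised to unstimulated and stimulated DMSO wells, then concentration-response fitting.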
HT1080-NT tox: qHTS for induction of synthetic lethality in tumor cells producing 2HG: qHTS for the HT-1080-NT fibrosarcoma cell line; HT-1080-NT fibrosarcoma viability, CellTiter-Glo ATP luminescence, 48 h; Potency, µM (doses to about 46.1 µM), without a hit: at the highest dose activity, negative = less viability, actives largely listed as cytotoxic; 1.6% of 360,000 active; AID 686970, 2013;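 further: NT is the 2HG producing partner of a matched IDH1 knockdown line; 0% = DMSO-treated cells and -100% = media-only wells without cells; nearly all actives have a fitted effect of over 55% in size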
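A 48-hour cytotoxicity screen used HT-1080-NT cells plated 2 hours before compound delivery. ATP-based CellTiter-Glo luminescence measured viability, normalized to DMSO and no-cell controls.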
* marks the source's active call; other numbers are inactive results; [ ] = another dose, or the depositor's remark. Hits are enriched below; roughly 17% of the tested compounds scored in any of these assays. The call rests on the fitted dose curve; in most records, active means well fitted curve in the direction sought with a large enough effect; inconclusive means small, poorly fitted or top-dose-only effect, or another doubt; inactive means no such curve, though single readings can be large; an effect the other way counts as inactive or inconclusive. Potency means the concentration at half of the fitted maximal effect.

Screening O=C(c1cc(-c2ccncc2)nc2ccc(Cl)cc12)N1CCN(Cc2ccc3c(c2)OCO3)CC1 returned HepG2 tox 4%, TDP1 cell noCPT 23µM*, HT1080 IDH1KD tx -11%, TDP1 cell CPT 16µM*, TGFb inhibitor 0% and HT1080-NT tox -6%.
Screening Cc1cc(C)cc(N=c2c([N+](=O)[O-])nn(-c3ccc4c(c3)OCCO4)n2O)c1 returned HepG2 tox -5%, TDP1 cell noCPT 2.9µM*, HT1080 IDH1KD tx -28%, TDP1 cell CPT 2.6µM*, TGFb inhibitor inconclusive and HT1080-NT tox -6%.
`CC(C)c1ccc(NC(=O)C2(C)Cc3c(-c4ccccc4)ccnc3O2)cc1` (stereo not drawn) gave HepG2 tox -31%, TDP1 cell noCPT inconclusive, HT1080 IDH1KD tx 10%, TDP1 cell CPT 18µM*, TGFb inhibitor -1% and HT1080-NT tox inconclusive.
CC(NC(=O)c1cccs1)C1CCCO1 (stereo not drawn) was read as HepG2 tox -1%, TDP1 cell noCPT 0%, HT1080 IDH1KD tx 7%, TDP1 cell CPT 20%, TGFb inhibitor 12% and HT1080-NT tox 4%.
Screening N#CC1c2ccccc2-c2ccccc2N1C(=O)c1ccccc1 (stereo not drawn) returned HepG2 tox -15%, TDP1 cell noCPT 5.8µM*, HT1080 IDH1KD tx 9.2µM*, TDP1 cell CPT 5.8µM*, TGFb inhibitor -25% and HT1080-NT tox inconclusive.
Screening O=C(CNCc1ccc(Cl)cc1)Nc1cc(S(=O)(=O)N2CCCC2)ccc1Cl returned HepG2 tox -1%, TDP1 cell noCPT inconclusive, HT1080 IDH1KD tx -2%, TDP1 cell CPT 21µM*, TGFb inhibitor inconclusive and HT1080-NT tox 4%.
For CCN(CC)CCNC(=O)c1ccc(NC(=O)c2cn(-c3ccc(F)cc3)nc2-c2cccc(OC)c2)cc1 the results were HepG2 tox inactive, TDP1 cell noCPT inconclusive, HT1080 IDH1KD tx 21µM*, TDP1 cell CPT inconclusive, TGFb inhibitor inconclusive and HT1080-NT tox 23µM*.
`CCOC(=O)c1cccc(NC(=O)CN2C(=O)CC(C)(C)Sc3ccccc32)c1` gave HepG2 tox -21%, TDP1 cell noCPT inconclusive, TDP1 cell CPT 21µM* and TGFb inhibitor -8%.
For Cc1ccc2c(c1)N(C(=O)CCC(=O)N1CCC(C(N)=O)CC1)CC(C)O2 (stereo not drawn) the results were HepG2 tox -11%, TDP1 cell noCPT 5%, HT1080 IDH1KD tx 3%, TDP1 cell CPT 26µM*, TGFb inhibitor -4% and HT1080-NT tox 0%.
`CN(C)CCNC(=O)Cn1nc(N2CCN(c3ccccc3)CC2)ccc1=O` gave HepG2 tox -1%, TDP1 cell noCPT -14%, TDP1 cell CPT -14% and TGFb inhibitor 15%.
OC[C@]1(O)OC[C@@H](O)[C@H](O)[C@@H]1O was read as TDP1 cell noCPT 0% and TDP1 cell CPT -27%.
Screening CC(CC(=O)Nc1ccc(Cl)c(S(=O)(=O)N2CCOCC2)c1)c1ccccc1 (stereo not drawn) returned HepG2 tox 0%, TDP1 cell noCPT inconclusive, HT1080 IDH1KD tx -13%, TDP1 cell CPT inconclusive, TGFb inhibitor inconclusive and HT1080-NT tox 18µM*.
Screening Cn1cnc2nc[nH]c2c1=O returned HepG2 tox -6%, TDP1 cell noCPT 5%, HT1080 IDH1KD tx 2%, TDP1 cell CPT 2%, TGFb inhibitor -9% and HT1080-NT tox 0%.
Screening CNc1cc(C)nc(-n2nc(C)cc2C)n1 returned HepG2 tox 13%, TDP1 cell noCPT 5.2µM*, HT1080 IDH1KD tx -2%, TDP1 cell CPT 5.8µM*, TGFb inhibitor 22% and HT1080-NT tox 5%.
For CCc1nc2ccc(C(=O)NCc3ccc4c(c3)OCO4)cn2c1N(C)C(=O)Cc1ccccc1 the results were HepG2 tox 7%, TDP1 cell noCPT 23µM*, HT1080 IDH1KD tx 19%, TDP1 cell CPT -36%, TGFb inhibitor 10% and HT1080-NT tox 30%.
`CCOc1ccc(OCc2ccc(C(=O)NC(C)(C)C)o2)cc1` gave HepG2 tox 0%, TDP1 cell noCPT inconclusive, HT1080 IDH1KD tx -20%, TDP1 cell CPT 7.3µM*, TGFb inhibitor -5% and HT1080-NT tox -5%.
`COc1cccc(COC(=O)c2ccc(-c3nnn(Cc4cccc(OC)c4)n3)cc2)c1` gave HepG2 tox 9%, TDP1 cell noCPT -29%, TDP1 cell CPT -25% and TGFb inhibitor inconclusive.
For O=c1cc(-c2ccc(O)c(O)c2)oc2cc(OC3OC(CO)C(O)C(O)C3O)cc(O)c12 (stereo not drawn) the results were TDP1 cell noCPT -2% and TDP1 cell CPT 5%.
For COc1ccc(-c2nc(C#N)c(N3CCCCC3)o2)cc1 the results were HepG2 tox -29%, TDP1 cell noCPT -26%, HT1080 IDH1KD tx -1%, TDP1 cell CPT -5%, TGFb inhibitor 3% and HT1080-NT tox 8%.
`O=C(c1ccc(S(=O)(=O)Cc2ccccc2Cl)c([N+](=O)[O-])c1)N1CCN(c2ccccn2)CC1` gave HepG2 tox -17%, TDP1 cell noCPT 7.3µM*, HT1080 IDH1KD tx inconclusive, TDP1 cell CPT 3.7µM*, TGFb inhibitor inconclusive and HT1080-NT tox inconclusive.
CC(C)(C)C(=O)Nc1c(C(=O)N2CCN(c3ccc(F)cc3)CC2)oc2ccccc12 was read as HepG2 tox -23%, TDP1 cell noCPT 15µM*, TDP1 cell CPT 18µM* and TGFb inhibitor -22%.
`CC[C@@H]1CC2=C(C(=O)OC(C)(C)O2)[C@@H](c2ccc(Cl)cc2)O1` gave TDP1 cell noCPT -22%, HT1080 IDH1KD tx 0%, TDP1 cell CPT -19% and HT1080-NT tox 2%.
CCc1ccc(NC(=O)COC(=O)/C(=C/c2ccccc2OC)c2ccccc2)cc1 was read as HepG2 tox 2%, TDP1 cell noCPT inconclusive, HT1080 IDH1KD tx -3%, TDP1 cell CPT -2%, TGFb inhibitor -9% and HT1080-NT tox 1%.

Screening results: PubChem, National Center for Advancing Translational Sciences (NCATS)
